Test results reported in the supplement of paper PMC10849652.
Targets with a hit are over-represented here; the source holds about 7,900 in all. About 0.6% of all pairs of compound and target were hits.

What was measured:
Assay in all cases: log2 fold change, soluble protein after heating vs DMSO (PISA); higher = thermal stabilisation; K562 cells, 10 uM, 30 min; active = over 0.2 and 3.5 SD of the protein, either way, in both replicates (recomputed)
ibrutinib = compound: C=CC(=O)N1CCC[C@@H](n2nc(-c3ccc(Oc4ccccc4)cc3)c3c(N)ncnc32)C1 [ibrutinib]
In short: (§1)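 K562 cells (2×10^6 cells/mL) were treated with 10 μM compound for 30 min, and aliquots were heated for 3 min over 48°C-58°C. Pooled aliquots were extracted in PBS with 0.5% NP-40 at 4°C, and the supernatant after 21,000xg for 90 min was measured by TMTpro 16plex LC-MS/MS with channel sums equalised. Reported thermal stability, relative to control samples and from duplicates, is a log2 fold change.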

[1] = compound: CC(=O)c1cnc2ccc(-c3cc(Cl)c(O)c(Cl)c3)nc2c1N[C@H]1CC[C@H](CN(C)C)CC1
In short: as §1

ralimetinib = compound: CC(C)(C)Cn1c(N)nc2ccc(-c3[nH]c(C(C)(C)C)nc3-c3ccc(F)cc3)nc21 [ralimetinib]
In short: as §1

[2] = compound: CC(C)(O)CC(=O)NCCn1ccc2ncnc(Nc3ccc(Oc4cccc(C(F)(F)F)c4)c(Cl)c3)c21
In short: as §1

[3] = compound: CC(C)C1=C2N=C(C=C(N2N=C1)NCC3=CC=CC=C3)NCCCCCCN
In short: as §1

[4] = compound: CC(C)C[C@@H](C=O)NC(=O)[C@H](CC(C)C)NC(=O)[C@H](CC(C)C)NC(=O)OCc1ccccc1
In short: as §1

[5] = compound: CC1=C(C=C(C=C1)NC(=O)C2=CC(=CC=C2)C(C)(C)C#N)NC3=CC4=C(C=C3)N=CN(C4=O)C
In short: as §1

[6] = compound: CC1=C(C=C(C=C1)NC(=O)C2=CC(=CC=C2)N(C)C)NC(=O)C3=CC=C(C=C3)O
In short: as §1

[7] = compound: CC1=CC=C(C=C1)SC2=C3C=C(SC3=CN=C2)C(=O)N
In short: as §1

Nexturastat A = compound: CCCCN(Cc1ccc(C(=O)NO)cc1)C(=O)Nc1ccccc1 [Nexturastat A]
In short: as §1

vemurafenib = compound: CCCS(=O)(=O)Nc1ccc(F)c(C(=O)c2c[nH]c3ncc(-c4ccc(Cl)cc4)cc23)c1F [vemurafenib]
In short: as §1

[8] = compound: CCCS(=O)(=O)Nc1ccc(F)c(C(=O)c2c[nH]c3ncc(Cl)cc23)c1F
In short: as §1

givinostat = compound: CCN(CC)Cc1ccc2cc(COC(=O)Nc3ccc(C(=O)NO)cc3)ccc2c1 [givinostat]
In short: as §1

barasertib = compound: CCN(CCCOc1ccc2c(Nc3cc(CC(=O)Nc4cccc(F)c4)[nH]n3)ncnc2c1)CCOP(=O)(O)O [barasertib]
In short: as §1

[9] = compound: CC1=C(C2=C(C=C1)C(=O)C3=CC=CC=C3N2CCCN)C
In short: as §1

[10] = compound: CCCc1cc(C)[nH]c(=O)c1CNC(=O)c1cc(-c2ccnc(N3CCN(C)CC3)c2)cc2c1cnn2C(C)C
In short: as §1

[11] = compound: CC1=C(C(CC(=O)N1)C2=CC=C(C=C2)C(F)(F)F)C(=O)NC3=C(C=C4C(=C3)C=NN4)F
In short: as §1

IRAK-1-4 Inhibitor I = compound: C1COCCN1CCN2C3=CC=CC=C3N=C2NC(=O)C4=CC(=CC=C4)[N+](=O)[O-] [IRAK-1-4 Inhibitor I]
In short: as §1

pinometostat = compound: CC(C)N(C[C@H]1O[C@@H](n2cnc3c(N)ncnc32)[C@H](O)[C@@H]1O)[C@H]1C[C@@H](CCc2nc3cc(C(C)(C)C)ccc3[nH]2)C1 [pinometostat]
In short: as §1

[12] = compound: CC1=NC(=CC=C1)C2=C(N=C(N2)C(C)(C)C)C3=CC4=NC=CN=C4C=C3
In short: as §1

Measured: log2 fold change

AIF1 (UniProt P55008)
inactive: ibrutinib 0.012 | [1] 0.028 | ralimetinib -0.112 | [2] 0.035 | [3] -0.033 | [4] 0.07 | [5] -0.042 | [6] -0.039 | [7] -0.056 | Nexturastat A 0.048 | vemurafenib -0.112 | [8] 0 | givinostat -0.057 | barasertib -0.102

BRMS1 (UniProt Q9HCU9)
active: Nexturastat A 0.512
inactive: [1] 0.055 | [2] -0.002 | [9] -0.014 | [10] 0.137

ARHGAP25 isoform 4 (UniProt P42331)
active: [3] -0.961
inactive: ibrutinib -0.064 | [1] -0.16 | [2] -0.465 | [11] -0.418 | [9] 0.066 | Nexturastat A 0.078 | vemurafenib 0.086 | [10] -0.052 | givinostat 0.307 | barasertib -0.018

ADD2 isoform 9 (UniProt P35612)
Sequence of UniProt P35612 (P35612 whole entry, looked up): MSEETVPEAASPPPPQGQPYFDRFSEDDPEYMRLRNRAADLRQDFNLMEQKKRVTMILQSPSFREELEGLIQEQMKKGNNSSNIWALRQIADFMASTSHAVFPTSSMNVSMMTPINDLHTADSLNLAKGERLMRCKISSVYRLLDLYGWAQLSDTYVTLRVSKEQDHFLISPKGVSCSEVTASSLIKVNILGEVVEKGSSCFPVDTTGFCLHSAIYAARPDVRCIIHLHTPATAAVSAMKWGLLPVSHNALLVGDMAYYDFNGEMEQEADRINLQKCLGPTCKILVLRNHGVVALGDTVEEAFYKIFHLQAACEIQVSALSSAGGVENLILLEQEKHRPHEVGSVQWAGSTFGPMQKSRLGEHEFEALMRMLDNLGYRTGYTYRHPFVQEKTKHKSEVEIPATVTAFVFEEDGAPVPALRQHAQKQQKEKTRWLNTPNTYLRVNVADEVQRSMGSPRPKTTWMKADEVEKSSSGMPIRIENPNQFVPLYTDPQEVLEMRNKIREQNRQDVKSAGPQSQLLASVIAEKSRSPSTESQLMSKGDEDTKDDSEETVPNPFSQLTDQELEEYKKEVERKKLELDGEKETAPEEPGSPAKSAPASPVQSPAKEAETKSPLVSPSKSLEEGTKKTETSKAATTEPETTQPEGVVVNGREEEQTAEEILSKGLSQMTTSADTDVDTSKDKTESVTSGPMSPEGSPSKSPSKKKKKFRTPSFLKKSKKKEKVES
inactive: ibrutinib -0.098 | ralimetinib 0.145 | [4] -0.103 | [5] 0.191 | [6] 0.065 | [7] -0.067 | [8] -0.114 | [10] 0.079 | barasertib 0.047

ACTR3B (UniProt Q9P1U1)
inactive: IRAK-1-4 Inhibitor I -0.04 | ralimetinib -0.071 | [3] 0.181 | [4] 0.056 | pinometostat -0.081 | [11] -0.015 | [9] -0.016 | [6] -0.046 | [7] -0.05 | [12] 0.198 | vemurafenib 0.019 | [8] 0.014 | givinostat 0.147

AKNA (UniProt Q7Z591)
active: [3] -0.659
inactive: [5] 0.079 | [7] -0.047 | [8] -0.02 | givinostat 0.177

BAP18 isoform 3 (UniProt Q8IXM2)
Sequence of UniProt Q8IXM2 (Q8IXM2 whole entry, looked up): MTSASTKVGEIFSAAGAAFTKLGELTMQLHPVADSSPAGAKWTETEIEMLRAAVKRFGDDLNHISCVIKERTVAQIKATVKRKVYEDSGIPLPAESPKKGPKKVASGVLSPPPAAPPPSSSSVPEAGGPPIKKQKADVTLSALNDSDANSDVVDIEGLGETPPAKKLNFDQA
inactive: [3] 0.074 | [9] -0.183 | [10] 0.005 | givinostat 0.025

ALDH9A1 (UniProt P49189)
Sequence of UniProt P49189 (P49189 whole entry, looked up): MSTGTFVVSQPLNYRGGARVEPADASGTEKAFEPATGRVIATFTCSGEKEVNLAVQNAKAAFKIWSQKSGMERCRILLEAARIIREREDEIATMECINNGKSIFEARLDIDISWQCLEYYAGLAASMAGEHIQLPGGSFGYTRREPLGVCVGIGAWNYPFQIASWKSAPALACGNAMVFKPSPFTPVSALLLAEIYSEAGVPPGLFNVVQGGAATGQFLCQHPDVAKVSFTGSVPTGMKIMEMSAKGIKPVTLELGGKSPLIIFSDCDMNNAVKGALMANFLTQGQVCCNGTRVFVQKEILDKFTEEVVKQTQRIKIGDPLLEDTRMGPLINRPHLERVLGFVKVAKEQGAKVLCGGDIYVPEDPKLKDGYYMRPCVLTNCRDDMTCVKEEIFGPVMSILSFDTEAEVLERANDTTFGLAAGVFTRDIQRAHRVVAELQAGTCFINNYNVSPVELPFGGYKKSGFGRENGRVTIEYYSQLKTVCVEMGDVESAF
inactive: ibrutinib -0.008 | [1] -0.024 | ralimetinib -0.077 | [2] 0 | [3] -0.27 | [4] 0.185 | [11] -0.056 | [9] -0.035 | [5] 0.004 | [6] 0.004 | [7] -0.015 | Nexturastat A -0.125 | vemurafenib 0.026 | [8] 0.005 | [10] 0.18 | givinostat 0.058 | barasertib 0.05

ARRDC1 (UniProt Q8N5I2)
inactive: ibrutinib 0.062 | ralimetinib 0.076 | [2] 0.102 | [3] -0.07 | [4] 0.094 | [11] -0.075 | [9] 0.045 | [5] -0.061 | [6] 0 | [7] 0.071 | Nexturastat A 0.021 | vemurafenib 0.048 | [8] 0.039 | [10] 0.023 | givinostat 0.136 | barasertib -0.179

ARMC8 isoform 6 (UniProt Q8IUR7)
Sequence of UniProt Q8IUR7 (Q8IUR7 whole entry, looked up): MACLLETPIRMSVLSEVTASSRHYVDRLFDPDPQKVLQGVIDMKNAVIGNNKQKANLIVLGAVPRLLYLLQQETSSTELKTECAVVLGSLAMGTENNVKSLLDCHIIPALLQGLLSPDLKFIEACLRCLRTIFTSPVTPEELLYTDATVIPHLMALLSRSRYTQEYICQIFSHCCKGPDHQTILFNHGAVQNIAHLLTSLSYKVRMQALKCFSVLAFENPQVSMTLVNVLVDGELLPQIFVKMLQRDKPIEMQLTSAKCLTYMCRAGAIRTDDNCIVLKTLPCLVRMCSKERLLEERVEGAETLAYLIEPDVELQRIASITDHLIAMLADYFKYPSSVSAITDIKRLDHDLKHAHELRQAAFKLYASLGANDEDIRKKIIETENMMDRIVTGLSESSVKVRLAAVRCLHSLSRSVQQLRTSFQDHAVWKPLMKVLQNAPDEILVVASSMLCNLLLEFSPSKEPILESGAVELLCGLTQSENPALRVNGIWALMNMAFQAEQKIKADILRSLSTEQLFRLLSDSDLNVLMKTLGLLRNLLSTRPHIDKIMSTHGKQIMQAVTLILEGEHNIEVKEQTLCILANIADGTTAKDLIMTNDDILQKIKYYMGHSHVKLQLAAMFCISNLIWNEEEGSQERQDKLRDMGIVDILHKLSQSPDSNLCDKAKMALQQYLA
inactive: ibrutinib 0.016 | [1] 0.038 | [3] 0.053 | [11] -0.024 | vemurafenib 0.031 | givinostat 0.075 | barasertib -0.021

ARL4A (UniProt P40617)
Sequence of UniProt P40617 (P40617 whole entry, looked up): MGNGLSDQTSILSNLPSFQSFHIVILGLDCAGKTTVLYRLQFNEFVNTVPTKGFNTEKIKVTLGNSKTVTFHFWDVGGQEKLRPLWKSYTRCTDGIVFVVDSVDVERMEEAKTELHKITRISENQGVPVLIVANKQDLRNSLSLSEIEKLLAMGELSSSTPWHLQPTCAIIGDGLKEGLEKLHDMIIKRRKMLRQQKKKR
inactive: ibrutinib 0.143 | [1] -0.295 | [10] 0.078 | barasertib 0.057

BRD4 (UniProt O60885)
active: Nexturastat A -0.451
inactive: ibrutinib -0.018 | [1] -0.254 | ralimetinib -0.174 | [2] -0.011 | [3] 0.094 | [4] -0.035 | [11] 0.047 | [9] 0.101 | [5] 0.245 | [6] -0.272 | [7] 0.071 | vemurafenib 0.046 | [8] -0.003 | [10] 0.017 | givinostat -0.252 | barasertib 0.021

ACSL6 isoform 1 (UniProt Q9UKU0)
inactive: ibrutinib 0.043 | ralimetinib -0.001 | [2] 0.222 | [3] -0.21 | [4] 0.027 | [11] -0.109 | [9] 0.012 | [5] 0.075 | [6] -0.014 | Nexturastat A 0.082 | vemurafenib 0.17 | [10] 0.035 | givinostat 0.04 | barasertib 0.133

ACVR1 (UniProt Q04771)
inactive: [2] -0.158 | [3] 0.06 | [9] 0.127 | [5] -0.194 | [7] 0.011 | Nexturastat A 0.037 | vemurafenib 0.015 | [8] 0.017 | [10] -0.149 | givinostat 0.031
active: [1] 0.873

BRAF (UniProt P15056)
Sequence of UniProt P15056 (P15056 whole entry, looked up): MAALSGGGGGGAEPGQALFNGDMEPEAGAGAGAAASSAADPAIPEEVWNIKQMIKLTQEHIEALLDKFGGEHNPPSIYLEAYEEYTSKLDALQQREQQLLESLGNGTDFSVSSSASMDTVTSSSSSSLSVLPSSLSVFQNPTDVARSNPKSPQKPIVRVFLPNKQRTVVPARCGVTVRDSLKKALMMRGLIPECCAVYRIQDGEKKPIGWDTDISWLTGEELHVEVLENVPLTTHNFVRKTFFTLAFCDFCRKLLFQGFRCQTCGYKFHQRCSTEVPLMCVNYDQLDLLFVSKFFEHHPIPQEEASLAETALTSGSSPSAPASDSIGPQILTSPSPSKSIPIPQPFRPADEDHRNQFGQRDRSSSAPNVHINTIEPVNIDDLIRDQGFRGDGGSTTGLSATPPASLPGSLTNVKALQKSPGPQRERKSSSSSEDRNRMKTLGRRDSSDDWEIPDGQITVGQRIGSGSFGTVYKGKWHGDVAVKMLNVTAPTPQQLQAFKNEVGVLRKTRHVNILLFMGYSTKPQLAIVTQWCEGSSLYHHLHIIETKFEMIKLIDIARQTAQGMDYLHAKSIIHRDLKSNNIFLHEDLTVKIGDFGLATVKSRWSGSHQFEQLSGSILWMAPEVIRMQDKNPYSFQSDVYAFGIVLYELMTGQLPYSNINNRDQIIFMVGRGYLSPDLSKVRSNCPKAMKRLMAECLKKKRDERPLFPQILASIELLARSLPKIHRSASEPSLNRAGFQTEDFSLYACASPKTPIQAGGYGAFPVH
inactive: IRAK-1-4 Inhibitor I -0.025 | ibrutinib 0.002 | ralimetinib 0.019 | [3] -0.044 | [4] -0.031 | pinometostat 0.047 | [11] 0.003 | [9] 0.056 | [5] 0.15 | [7] 0.02 | [12] -0.01 | Nexturastat A -0.053 | vemurafenib 0.148 | [8] 0.144 | [10] -0.049 | givinostat -0.031 | barasertib 0.022

BTBD6 (UniProt Q96KE9)
inactive: ibrutinib 0.136 | [1] 0.145 | ralimetinib 0.201 | [2] -0.008 | [3] 0.296 | [4] 0.025 | [11] 0.068 | [9] 0.005 | [5] -0.061 | [6] -0.108 | [7] 0.003 | Nexturastat A 0.531 | vemurafenib 0.002 | [8] 0.007 | [10] -0.017 | givinostat 0.358 | barasertib -0.017

ADD1 isoform 4 (UniProt P35611)
inactive: IRAK-1-4 Inhibitor I -0.21 | ibrutinib 0.029 | [2] -0.117 | pinometostat 0.122 | [12] 0.098 | Nexturastat A 0.024 | barasertib 0.03

BAIAP2 isoform 4 (UniProt Q9UQB8)
inactive: [9] 0.053 | [5] 0.034

APAF1 (UniProt O14727)
active: givinostat 0.395
inactive: IRAK-1-4 Inhibitor I 0.001 | [1] -0.153 | ralimetinib -0.07 | [2] -0.08 | [3] -0.156 | [4] 0.135 | pinometostat 0.066 | [11] 0.047 | [5] 0.023 | [6] 0.014 | [7] -0.003 | [12] -0.125 | Nexturastat A 0.056 | vemurafenib -0.006 | [8] -0.068 | [10] -0.1

ATP6V0A1 (UniProt Q93050)
inactive: ibrutinib 0.047 | barasertib -0.095

ANGEL1 (UniProt Q9UNK9)
active: [12] 0.591
inactive: IRAK-1-4 Inhibitor I -0.042 | ibrutinib 0.062 | ralimetinib 0.332 | [4] 0.207 | pinometostat -0.019 | [9] 0.074 | [6] -0.121 | vemurafenib -0.079 | barasertib 0.033

BRD2 isoform 2 (UniProt P25440)
inactive: IRAK-1-4 Inhibitor I 0.091 | ibrutinib -0.164 | [1] -0.63 | [3] 0.042 | pinometostat 0.038 | [9] -0.117 | [5] 0.348 | [7] 0.039 | [12] 0.076 | vemurafenib -0.033 | [8] 0.014 | givinostat -0.596 | barasertib -0.053

AASDH (UniProt Q4L235)
Sequence of UniProt Q4L235 (Q4L235 whole entry, looked up): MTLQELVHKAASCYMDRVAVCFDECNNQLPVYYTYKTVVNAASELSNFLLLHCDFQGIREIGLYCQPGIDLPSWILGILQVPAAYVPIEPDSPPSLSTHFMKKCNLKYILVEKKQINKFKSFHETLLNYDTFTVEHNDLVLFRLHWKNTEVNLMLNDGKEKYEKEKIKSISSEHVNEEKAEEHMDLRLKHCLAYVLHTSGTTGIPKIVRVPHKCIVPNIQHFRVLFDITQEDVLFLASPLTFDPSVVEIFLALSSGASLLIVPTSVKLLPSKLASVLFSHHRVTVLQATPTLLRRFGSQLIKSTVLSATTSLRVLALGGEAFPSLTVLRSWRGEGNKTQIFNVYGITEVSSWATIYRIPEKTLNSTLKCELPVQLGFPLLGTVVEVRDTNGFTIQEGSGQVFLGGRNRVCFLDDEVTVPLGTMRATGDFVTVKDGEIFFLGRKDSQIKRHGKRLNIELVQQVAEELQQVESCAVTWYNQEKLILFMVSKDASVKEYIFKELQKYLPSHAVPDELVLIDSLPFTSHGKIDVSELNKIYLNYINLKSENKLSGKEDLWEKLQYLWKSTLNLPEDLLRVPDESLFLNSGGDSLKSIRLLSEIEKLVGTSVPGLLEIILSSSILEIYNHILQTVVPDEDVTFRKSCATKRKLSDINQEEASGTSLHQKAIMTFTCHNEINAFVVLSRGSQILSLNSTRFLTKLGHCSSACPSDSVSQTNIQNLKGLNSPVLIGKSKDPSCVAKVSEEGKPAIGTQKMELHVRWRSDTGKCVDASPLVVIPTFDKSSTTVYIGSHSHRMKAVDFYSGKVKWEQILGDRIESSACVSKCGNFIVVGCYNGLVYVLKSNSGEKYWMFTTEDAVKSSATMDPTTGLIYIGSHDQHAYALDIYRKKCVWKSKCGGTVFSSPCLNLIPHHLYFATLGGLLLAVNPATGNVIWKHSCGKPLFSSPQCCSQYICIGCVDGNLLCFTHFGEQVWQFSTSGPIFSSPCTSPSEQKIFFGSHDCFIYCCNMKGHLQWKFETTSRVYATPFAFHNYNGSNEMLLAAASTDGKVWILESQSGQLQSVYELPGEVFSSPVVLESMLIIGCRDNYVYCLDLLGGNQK
inactive: IRAK-1-4 Inhibitor I 0.037 | ibrutinib -0.308 | ralimetinib -0.011 | [2] -0.15 | [3] -0.107 | [4] -0.066 | pinometostat 0.038 | [11] -0.017 | [9] -0.184 | [5] -0.001 | [6] 0.024 | [7] -0.043 | [12] -0.056 | Nexturastat A 0.179 | vemurafenib 0.094 | [8] 0.103 | [10] 0.149 | givinostat 0.033 | barasertib 0.09

ADPRH (UniProt P54922)
Sequence of UniProt P54922 (P54922 whole entry, looked up): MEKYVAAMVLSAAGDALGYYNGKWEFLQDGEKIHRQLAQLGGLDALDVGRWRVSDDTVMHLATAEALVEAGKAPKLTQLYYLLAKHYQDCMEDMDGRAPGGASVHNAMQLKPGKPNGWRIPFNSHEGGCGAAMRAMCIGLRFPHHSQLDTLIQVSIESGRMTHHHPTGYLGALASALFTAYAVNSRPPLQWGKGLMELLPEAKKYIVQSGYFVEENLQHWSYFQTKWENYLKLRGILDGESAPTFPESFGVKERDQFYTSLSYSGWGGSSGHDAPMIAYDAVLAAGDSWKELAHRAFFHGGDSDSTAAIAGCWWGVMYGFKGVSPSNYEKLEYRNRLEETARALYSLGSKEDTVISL
inactive: IRAK-1-4 Inhibitor I 0.056 | ibrutinib 0.001 | ralimetinib -0.003 | [2] -0.084 | [3] 0.107 | [4] -0.033 | pinometostat 0.021 | [11] -0.032 | [9] 0.037 | [5] 0.014 | [6] -0.008 | [7] -0.002 | [12] -0.134 | Nexturastat A 0.015 | vemurafenib 0.071 | [8] -0.037 | [10] -0.005 | givinostat 0.025 | barasertib -0.036

BRAF, A0A2R8Y8E0
active: [6] -1.03
inactive: IRAK-1-4 Inhibitor I 0.055 | [1] 0.156 | ralimetinib 0.059 | [3] -0.188 | [4] 0.067 | pinometostat -0.04 | [11] 0.149 | [9] 0.078 | [12] -0.021 | [10] -0.078 | givinostat -0.006

AUNIP isoform 2 (UniProt Q9H7T9)
inactive: [1] -0.219 | [3] -0.134 | [9] -0.141 | [5] 0.113 | [7] 0.101 | vemurafenib 0.081 | [8] 0.073 | givinostat 0.083

ARFIP1 isoform 2 (UniProt P53367)
Sequence of UniProt P53367 (P53367 whole entry, looked up): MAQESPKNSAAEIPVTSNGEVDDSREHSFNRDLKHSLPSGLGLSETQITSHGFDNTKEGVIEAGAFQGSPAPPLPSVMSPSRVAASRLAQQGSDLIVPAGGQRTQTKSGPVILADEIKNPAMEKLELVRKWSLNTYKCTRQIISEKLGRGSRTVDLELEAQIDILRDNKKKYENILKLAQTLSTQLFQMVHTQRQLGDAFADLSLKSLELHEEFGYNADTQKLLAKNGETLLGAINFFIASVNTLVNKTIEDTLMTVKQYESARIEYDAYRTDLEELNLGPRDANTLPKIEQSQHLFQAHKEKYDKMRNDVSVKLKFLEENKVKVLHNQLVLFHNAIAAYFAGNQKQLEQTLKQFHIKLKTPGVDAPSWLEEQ
inactive: IRAK-1-4 Inhibitor I -0.051 | ibrutinib -0.055 | [2] -0.186 | [3] -0.048 | pinometostat 0.043 | [11] 0.029 | [5] -0.106 | [7] 0.051 | [12] 0.031 | Nexturastat A -0.025 | [8] 0.097 | [10] 0.121 | givinostat 0.061 | barasertib 0.019

ARHGAP4 isoform 2 (UniProt P98171)
inactive: ibrutinib 0.026 | [1] -0.051 | ralimetinib 0.161 | [3] -0.067 | [4] -0.005 | [11] -0.179 | [9] 0.062 | [5] -0.14 | [6] 0.039 | [7] -0.08 | vemurafenib 0.047 | [8] -0.049 | [10] -0.194 | givinostat 0.034 | barasertib -0.466
